# This excerpt belongs to a sample that is enriched for hits.
# nsP2pro inh: Primary qHTS for inhibitors of NSP2Pro chikungunya virus (CHIKV); AID 1964107, 2024; FRET peptide cleavage, nsP2pro, fluorescence 1 h; Polyprotein P1234 (Chikungunya virus (strain S27-African prototype)), Q8JUX6; actives 1.1% (n = 31,000); Potency, µM (top dose mostly 24.9 µM), hits mostly inhibitors; also: nearly all actives have a fitted effect of over 60% in size
#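 Purified recombinant nsP2pro (150 nM final) in 10 mM Tris-HCl pH 8.0 with 0.01% Tween 20 was preincubated 15 min at room temperature with compound (7 concentrations, up to 25 uM). FRET peptide 2 substrate (2.5 uM final) was then added; fluorescence was read after 1 h.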
# nsP2 cell sec: Secondary cell base assay for inhibitors of NSP2Pro Chikungunya virus (CHIKV) | Potency, µM (top dose mostly 51.1 µM), hits mostly inhibitors | shares compounds with nsP2pro inh | cell-based CHIKV nsP2 protease reporter assay | actives 10% (n = 450); also: nearly all actives have a fitted effect of over 70% in size
# NSP2 full ctr: Selectivity profile for inhibitors of NSP2Pro chikungunya virus (CHIKV): Full length NSP2 enzyme counterscreen (CHIKV-NSP2) | AID 1964101, 2024 | Potency, µM (titrated, usually from 50.7 µM), hits mostly inhibitors | Full-length CHIKV NSP2 protease enzymatic counterscreen | actives 39% (n = 410) | shares compounds with nsP2pro inh; also: nearly all actives have a fitted effect of over 65% in size
# Furin counter: Selectivity profile for inhibitors of NSP2Pro chikungunya virus (CHIKV): Human furin counterscreen | shares compounds with nsP2pro inh | Recombinant human furin enzymatic counterscreen, fluorogenic substrate | actives 6% (n = 410) | AID 1964102, 2024 | Potency, µM (top dose mostly 50.6 µM), most hits filed as inhibitors
# nsP2 NS23 pep: Selectivity profile for inhibitors of NSP2Pro chikungunya virus (CHIKV): Endogenous NS2/3 peptide Counterscreen; shares compounds with nsP2pro inh; Purified CHIKV nsP2 protease, endogenous NS2/3 peptide cleavage; Potency, µM (doses to about 51 µM), most hits filed as inhibitors; actives 34% (n = 410); AID 1964103, 2024; also: nearly all actives have a fitted effect of over 55% in size
# Papain cs: Selectivity profile for inhibitors of NSP2Pro chikungunya virus (CHIKV): Papain Counterscreen | shares compounds with nsP2pro inh | purified papain protease activity, enzymatic inhibition | Potency, µM (titrated, usually from 51 µM), hits mostly inhibitors | actives 5% (n = 410) | AID 1964104, 2024
# nsP2pro conf qHTS: Confirmatory qHTS for inhibitors of NSP2Pro chikungunya virus (CHIKV); CHIKV nsP2 protease enzymatic activity, qHTS; shares compounds with nsP2pro inh; Potency, µM (highest dose often 25.5 µM), most hits filed as inhibitors; actives 43% (n = 410); also: nearly all actives have a fitted effect of over 75% in size
# HCV NS3 4A cs: Selectivity profile for inhibitors of NSP2Pro chikungunya virus (CHIKV): NS34A-HCV Counterscreen | shares compounds with nsP2pro inh | HCV NS3/4A protease biochemical counterscreen | Potency, µM (doses to about 50.9 µM), hits mostly inhibitors | actives 20% (n = 410) | AID 1964106, 2024; also: nearly all actives have a fitted effect of over 55% in size
# Hits are given with their value; – = inactive; ? = inconclusive. Calls follow the shape of the full dose curve.
SMILES,nsP2pro inh,others
O=C1C(Cl)=C(N2CCOCC2)C(=O)N1c1ccc(Cl)c(Cl)c1,?,nsP2 cell sec=?;NSP2 full ctr=?;Furin counter=–;nsP2 NS23 pep=?;Papain cs=?;nsP2pro conf qHTS=3.1µM;HCV NS3 4A cs=–
N#Cc1cccc(C(=O)N2C[C@@H](Oc3cccnc3)C[C@H]2C(=O)NC2CC2)c1,–,
O=C(Nc1cccc(F)c1)N1Cc2[nH]cnc2C[C@H]1c1nc(-c2ccncc2)no1,–,
N#Cc1ccc(S(=O)(=O)N2CCc3n[nH]c(=O)n3CC2)cc1,–,
CC(C)(Oc1ccc(C(=O)c2ccc(Cl)cc2)cc1)C(=O)O,–,
O=C(Cc1ccccc1)Nc1sc2c(c1C(=O)Nc1ccccc1)CCCCC2,–,
Cn1nnnc1Sc1ncnc2scc(I)c12,2.2µM,nsP2 cell sec=7.3µM;NSP2 full ctr=–;Furin counter=–;nsP2 NS23 pep=–;Papain cs=–;nsP2pro conf qHTS=–;HCV NS3 4A cs=?
Cc1cc2c(s1)c1cnn(Cc3cccc4cccnc34)c(=O)c1n2C,–,
CCCc1ccc(OCC(=O)N2CCN(C(=O)COc3ccc(CCC)cc3OC)CC2)c(OC)c1,–,
COc1cc2ncnc(Oc3cccc(NC(=O)Nc4cc(C(C)(C)C(F)(F)F)on4)c3)c2cc1OC,–,
O=C1c2ccccc2NC(c2ccccc2O)N1Cc1ccccc1 (stereo not given),–,
CC1=C(c2ccc(C)c(C)c2)S(=O)(=O)N=C1N1CCC(C(=O)Nc2ccc(Cl)cc2)CC1,–,
O=C1c2ccccc2NC(c2ccc(-c3ccc(C(F)(F)F)cc3)o2)N1O (stereo not given),10µM,nsP2 cell sec=21µM;NSP2 full ctr=–;Furin counter=–;nsP2 NS23 pep=–;Papain cs=–;nsP2pro conf qHTS=–;HCV NS3 4A cs=–
Cn1sc(=O)n(Cc2ccccc2)c1=O,6.2µM,nsP2 cell sec=?;NSP2 full ctr=12µM;Furin counter=?;nsP2 NS23 pep=9.2µM;Papain cs=–;nsP2pro conf qHTS=4µM;HCV NS3 4A cs=–
Cc1cc(C(=O)N2CCN(c3cccc(Cl)c3)CC2)n(-c2ccccc2)n1,–,
CC1(C)O[C@@]2(C)CC[C@@H]1C[C@@H]2OC1OC(CO)C(O)C(O)C1O (stereo not given in full),–,
COC1CCC12CCNCC2 (stereo not given),–,
COc1ccccc1NC(=O)C1=C(C)Nc2ncnn2C1c1ccccc1C(=O)O (stereo not given),–,
COCC1CN(C2CCC2)CC12CCN(Cc1scnc1C)CC2 (stereo not given),–,
CC1=CC2=C(C)C(=O)[C@](C)(O)[C@H](O)C2=CO1,?,nsP2 cell sec=–;NSP2 full ctr=–;Furin counter=–;nsP2 NS23 pep=–;Papain cs=–;nsP2pro conf qHTS=–;HCV NS3 4A cs=–
CC1(CO)CCCC2(C)C1C(OC(=O)c1ccccc1)CC1C(=O)OCC12O (stereo not given),–,
COC(=O)C12CCC(C)C(C)C1C1=CCC3C4(C)CCC(OC(C)=O)C(C)(C)C4CCC3(C)C1(C)CC2 (stereo not given),–,
